The list is not random: actives were taken first. Their share in the collection is about 6.1%.
D1 ag = Allosteric Agonists of the Human D1 Dopamine Receptor: qHTS. HEK293 T-REx D1 cells, calcium flux, agonist mode. activation, % at 2 µM. 1% of 360,000 active; in the data active means activation above about 30%
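Inducible HEK293 T-REx D1 cells, force-coupled to calcium signalling, were plated at 4000 cells/well with tetracycline and held overnight at 30 C. After no-wash calcium dye loading, compound-evoked calcium rise over 180 s flagged agonists.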
D1 PAM = Potentiators of Human D1 Dopamine Receptor: qHTS. D(1A) dopamine receptor (Homo sapiens), P21728. HEK293 TREx D1 cells, calcium flux, dopamine EC20 potentiation. potentiation, % at 10 µM. 0.036% of 360,000 active. AID 504651, 2011; in the data active means potentiation above about 30%
DRD3 antagonist = qHTS of D3 Dopamine Receptor Antagonist: qHTS | max response, negative = inhibition, % | D3R cells, DiscoveRx beta-arrestin luminescence, antagonist mode; hits give low values | D(3) dopamine receptor (Homo sapiens), P35462 | AID 652054, 2013 | 2.5% of 360,000 active; in the data active means max response below about -50%; inconclusive means no clear call, values can overlap the other calls
Target sequence (P35462 whole entry, looked up): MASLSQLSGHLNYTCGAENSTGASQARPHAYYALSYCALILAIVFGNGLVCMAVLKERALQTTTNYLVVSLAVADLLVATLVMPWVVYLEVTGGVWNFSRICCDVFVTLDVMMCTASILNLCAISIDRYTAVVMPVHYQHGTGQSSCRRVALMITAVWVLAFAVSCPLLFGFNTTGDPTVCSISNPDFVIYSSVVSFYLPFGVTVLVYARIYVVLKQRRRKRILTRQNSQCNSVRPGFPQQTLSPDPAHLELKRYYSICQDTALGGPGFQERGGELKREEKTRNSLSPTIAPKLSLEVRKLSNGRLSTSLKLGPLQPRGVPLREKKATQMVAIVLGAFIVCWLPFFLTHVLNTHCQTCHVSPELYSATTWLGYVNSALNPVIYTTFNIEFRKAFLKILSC
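Cells expressing the human receptor were seeded at 1500 cells/well, incubated overnight at 37 degrees C in 5% CO2, then exposed to library compounds with dopamine controls for 90 minutes at 37 degrees C before luminescent detection.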
D1 antag = Antagonist of Human D 1 Dopamine Receptor: qHTS | 3.2% of 360,000 active | activity change, negative = inhibition, % at 10 µM | D(1A) dopamine receptor (Homo sapiens), P21728 | AID 504652, 2011 | HEK293 TREx D1 cells, calcium flux, dopamine EC80; hits give low values; in the data active means activity change below about -30%
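Tetracycline-induced HEK293 T-REx cells with force-coupled D1 receptor were loaded with a no-wash calcium dye. Compound was added after a 10 s baseline and read kinetically for 180 s; EC80 dopamine was then added and calcium flux followed another 180 s.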
DRD3 agonist = qHTS of D3 Dopamine Receptor Agonist: qHTS | D3R DiscoveRx beta-arrestin cells, luminescence, 90 min | AID 652048, 2013 | max activation, % | 0.58% of 410,000 active; in the data active means max activation above about 30%
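Cells at 1500/well, incubated overnight, then treated with pinned compounds (dopamine as control) for 90 min at 37 degrees C. DiscoveRx reagent added for 30 - 60 minutes at room temperature; luminescence read.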
Numbers stand for hits; – = inactive; ? = inconclusive; · = not tested or not shown; ! = a repeat was not active.

SMILES | D1 ag | D1 PAM | DRD3 antagonist | D1 antag | DRD3 agonist
CN1CCN(c2ccc(NC(=O)Cc3ccccc3)cc2)CC1 | – | – | – | -39 | –
Cc1sc2ncnc(N3CCC(C(=O)Nc4cc(Cl)ccc4Cl)CC3)c2c1C | – | – | – | – | 42.1
CC(C)(C)OC(=O)NCc1nnc(C(C(=O)OCc2ccccc2)c2ccccc2)s1 (centres undefined) | – | – | · | – | ·
O=C(Cn1cc(C(=O)c2ccco2)c2ccccc21)Nc1ccccc1C(F)(F)F | – | – | · | – | –
CC(C)C[C@H]1CN([C@@H](CC(C)C)CN2CCCC2CN2C(=S)NC[C@@H]2Cc2ccccc2)C(=S)N1CC1CCCCC1 (some centres undefined) | · | · | -111.9 | · | –
CC(C)=CCc1cc([C@@H]2CC(=O)c3ccc(O)c(CC=C(C)C)c3O2)ccc1O | · | · | – | · | 31
CCCc1cc(=O)[nH]c(Nc2cc(OC)ccc2OC)n1 | – | – | -52 | – | –
CCCn1c(=NC(=O)c2cc3ccccc3o2)c(C(=O)OCC)cc2c(=O)n3ccccc3nc21 | – | – | · | – | –
Cc1ccccc1OCC(=O)OCC(=O)NCc1ccc2c(c1)OCO2 | · | · | – | · | –
O=C(Cc1ccc([N+](=O)[O-])cc1)Nc1ccc2c(c1)OCO2 | – | – | – | – | –
Cc1cnc(C(=O)Nc2ccc(F)cc2)cn1 | – | – | – | – | –
O=C(CCC1N=C2c3ccccc3N=C(SCC(=O)NCC3CCCO3)N2C1=O)NCc1ccc(F)cc1 (centres undefined) | – | – | – | – | –
CCOC(=O)C1CCN(Cc2ccc(Cl)c(Cl)c2)CC1 | – | – | -85.0 | – | –
CC12CCC(=O)N1C(C(=O)Oc1cccc(F)c1)CS2 (centres undefined) | · | · | – | · | –
Cc1c(CNC(=O)C2CCC(=O)N(CCc3ccccc3)C2)cnn1C (centres undefined) | – | – | – | -32.6 | –
Nc1nonc1C(=O)N/N=C/c1cc(Br)ccc1O | 63 | – | – | – | –
COc1ccc(C(=O)NNC(=S)NC(=O)c2ccc(Cl)cc2)cc1 | · | · | – | · | –
OC[C@@H]1CN(Cc2ccncc2)C[C@H](n2cnc3c(NCc4ccncc4)ncnc32)O1 | · | · | – | · | –
Cc1occc1C(=O)N(C)Cc1nc(-c2ccccc2)no1 | – | – | – | – | –
COC1=CC(=O)C=C(OC)C1=O | · | · | -121 | · | –
COc1cc(-c2cc(C(=O)O)c3c(OC)c(OC)c(OC)cc3n2)ccc1O | – | – | – | -50.3 | –
C/C(=N\NC(=O)Cn1nc(C)c([N+](=O)[O-])c1C)c1ccc(Cl)s1 | – | – | -62.2 | – | –
CCc1nc(SCC(=O)c2c[nH]c3ccccc23)n[nH]1 | – | – | – | – | –
Cc1c(C(N)=O)sc2ncn(CC(=O)N(C)C3CCCCC3)c(=O)c12 | – | – | – | – | –
Cc1nc2ccccc2c2oc(C(=O)NCCCN3CCCC(C)C3)cc12 (centres undefined) | – | – | -77.2 | – | –
SMILES | D1 ag | D1 PAM | DRD3 antagonist | D1 antag | DRD3 agonist
O=C(O)C1CCN(S(=O)(=O)c2cccc3cccnc23)CC1 | – | · | – | – | –
CCO/C(C)=N/Oc1cnc2ccccc2c1 | · | · | – | · | –
CN(CC(=O)Nc1cccc(C#N)c1)Cc1ccc(Cl)cc1 | – | – | -73.5 | -41.8 | –
CN(CC(=O)Nc1cccc(F)c1)C(=O)/C=C/c1cc(Br)ccc1OC(F)F | – | – | -54 | – | –
O=c1[nH][nH]c(C(F)(F)F)c1C=NCc1cccc(Cl)c1 | – | – | -88.3 | · | –
CCOC(=O)c1sc(NC(=O)CSc2nc(C)cc(C)c2C#N)c(C#N)c1C | – | – | – | – | –
Cc1ccc(-n2ncc3c(NCCc4ccccc4)ncnc32)cc1Cl | – | – | · | -36.1 | 36.6
Cc1ccc(NC(=O)CSc2nc3ccccc3c3nc(CCc4c(C)n[nH]c4C)nn23)c(C)c1 | – | – | · | – | –
Cn1c(CN2CCOCC2)c(C#N)c2ccccc21 | – | – | – | – | –
O=C(NCCNc1nccc(C(F)(F)F)n1)c1cccc(C(F)(F)F)c1 | – | – | – | -33.9 | –
CCOc1ccc(-c2nn3c(-c4ccc(F)cc4)nnc3s2)cc1 | · | · | -64.4 | · | –
Cc1ccc(/C=N/NC(=O)c2ccncc2)cc1 | – | – | ? | – | –
O=C1c2ccccc2-c2onc3ccc(NCc4ccco4)c1c23 | 122 | – | – | – | –
O=C(/C=C/c1ccc([N+](=O)[O-])cc1)c1ccccc(=O)c1O | · | · | -106.5 | · | –
O=S(=O)(c1ccc2c(c1)OCCO2)N1CCN(S(=O)(=O)c2cc(F)c(Br)cc2F)CC1 | – | – | · | – | ·
CC(=O)c1c(C)[nH]c(C(=O)Nc2ccc(Cl)cc2)c1C | 33 | – | – | -63 | –
COc1ccc(OCCN2CCC(C(=O)NC(c3ccccc3)c3ccc4ccccc4n3)CC2)cc1 (centres undefined) | · | · | -102 | · | –
CCCOc1ccc(Oc2ccc(S(=O)(=O)N3CCN(C)CC3)cn2)cc1 | – | – | – | -37.5 | –
CC1CCCN(S(=O)(=O)c2cnc[nH]2)C1 (centres undefined) | – | – | – | – | 32.6
CCc1oc2ccccc2c1C(=O)CCN1CCCCC1 | – | – | -94.0 | – | –
CCOc1ccccc1CNC(=O)CCn1ccc2cc(S(=O)(=O)N3CCCCC3)ccc21 | 48! | – | – | – | –
CC1(OC(=O)CCc2ccccc2)C(=O)C=C2C=C(c3ccc(C#N)cc3)N(c3ccccc3)C=C2C1=O (centres undefined) | – | – | – | -37 | –
O=C(N/N=C/C(Br)=C\c1ccccc1)c1n[nH]c2c1CCC2 | – | – | ? | – | –
O=C(CCN1CCCCCC1)Nc1ccc(F)cc1 | – | – | -84 | – | –
COc1ccc(CCNC(=O)Cc2ccc(NC(=O)N3CCSc4ncccc43)cc2)cc1OC | – | – | · | – | –
CCCC(=O)Nc1c(I)cc(I)c(CC(CC)C(=O)O)c1I (centres undefined) | · | · | · | · | –
CCn1nc(NS(=O)(=O)c2ccccc2)c2cc3ccc(C)cc3nc21 | – | – | -63 | – | –

Bioassay records from PubChem.
